# In PubChem BioAssay (Tox21):
# Inconclusive results are not listed. Where a call stands in place of a potency, no number is given. More than one record can exist for a structure, and the calls need not agree. Activity calls are given as the source filed them. Unless noted, calls come from the whole dose curve; as a rule, active = well fitted curve in the direction sought with a large enough effect in the repeat runs; inconclusive = weak or mixed curves; inactive = no such curve, though single readings can be large; an effect the other way counts as inactive or inconclusive.
# What was measured:
# [1] = qHTS RealTime-Glo MT Cell Viability Assay in HEK293 cells - 0 hour (AID 1224880); note: nearly all actives have a fitted effect of over 45% in size; note: potency is the fitted concentration of half-maximal effect
# Summary of the method: (§1)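 Luminescence readout at each listed time point; HEK293, 600 cells/well, RealTime-Glo MT reagent added with cells; compounds pinned (23 nL in DMSO) after 5 h at 37 C; continuous culture at 37 C.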
# [2] = A CellTox Green Cytotoxicity Assay to monitor cytotoxicity in HEK293 cells - 32 hour (AID 1224881); note: nearly all actives have a fitted effect of over 40% in size; note: potency is the fitted concentration of half-maximal effect
# Summary of the method: (§2)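 Read-out: fluorescence of a cell-impermeant cyanine dye staining DNA of dead cells, proportional to cytotoxicity. HEK293, 600 cells/well with reagent, compound (23 nL DMSO) added after 5 h; reads at 0, 8, 16, 24, 32, 40 h.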
# [3] = A CellTox Green Cytotoxicity Assay to monitor cytotoxicity in HepG2 cells - 0 hour (AID 1224882); note: nearly all actives have a fitted effect of over 35% in size
# Summary of the method: (§3)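 HepG2, 600 cells/well premixed w/ CellTox Green; 5 h settle, 37 C/5% CO2; pintool cpd add (DMSO); 37 C, 40 h; fluorescence read at 0, 8, 16, 24, 32, 40 h.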
# [4] = A CellTox Green Cytotoxicity Assay to monitor cytotoxicity in HepG2 cells - 32 hour (AID 1224883); note: nearly all actives have a fitted effect of over 50% in size; note: potency is the fitted concentration of half-maximal effect
# Summary of the method: as §3
# [5] = qHTS RealTime-Glo MT Cell Viability Assay in HepG2 cells - 16 hour (AID 1224885); note: nearly all actives have a fitted effect of over 50% in size
# Summary of the method: (§4)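 Cells + NanoLuc/prosubstrate dispensed (600 cells/well) → 5 h at 37 C/5% CO2 → compounds in DMSO transferred → 40 h incubation at 37 C, luminescence read at 0, 8, 16, 24, 32, 40 h.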
# [6] = qHTS RealTime-Glo MT Cell Viability Assay in HEK293 cells - 24 hour (AID 1224886); note: nearly all actives have a fitted effect of over 50% in size; note: potency is the fitted concentration of half-maximal effect
# Summary of the method: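 Tox21 10K qHTS, HEK293, 600 cells/well, RealTime-Glo reagent co-dispensed with cells; 5 h preincubation, compound by pintool, 37 C, luminescence at 0–40 h.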
# [7] = qHTS RealTime-Glo MT Cell Viability Assay in HEK293 cells - 8 hour (AID 1224887); note: nearly all actives have a fitted effect of over 50% in size; note: potency is the fitted concentration of half-maximal effect
# Summary of the method: as §1
# [8] = qHTS RealTime-Glo MT Cell Viability Assay in HepG2 cells - 0 hour (AID 1224889); note: nearly all actives have a fitted effect of over 50% in size; note: potency is the fitted concentration of half-maximal effect
# Summary of the method: as §4
# [9] = A CellTox Green Cytotoxicity Assay to monitor cytotoxicity in HepG2 cells - 8 hour (AID 1224890); note: nearly all actives have a fitted effect of over 45% in size
# Summary of the method: as §3
# [10] = qHTS assay to identify small molecule antagonists of the estrogen receptor alpha (ER-alpha) signaling pathway using the BG1 cell line in the presence of 0.1 nM 17-beta-estradiol - cell viability counter screen (AID 1259241); note: nearly all actives have a fitted effect of over 40% in size; note: potency is the fitted concentration of half-maximal effect
# Summary of the method: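 Live-cell protease activity (CellTiter-Fluor fluorescence, 30 min) was read in the same wells after VM7Luc4E2 cells had been exposed to compounds with 0.1 nM 17beta-estradiol for 22 hr at 37C.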
# [11] = qHTS assay to identify small molecule antagonists of the androgen receptor (AR) signaling pathway using the MDA cell line in the presence of 0.5 nM R1881 - cell viability counter screen (AID 1259242); note: nearly all actives have a fitted effect of over 45% in size; note: potency is the fitted concentration of half-maximal effect
# Summary of the method: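 Live-cell protease fluorescence, CellTiter-Fluor, 30 min at 37C. Cells: MDA-kb2, 3,000/well, preincubated 5 hr. Compounds plus 0.5 nM R1881 final, 16 hr, 37C, 0% CO2.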
# [12] = biological target: Androgen receptor (Homo sapiens) (UniProt P10275); assay: qHTS assay to identify small molecule antagonists of the androgen receptor (AR) signaling pathway using the MDA cell line in the presence of 0.5 nM R1881 (AID 1259243); note: nearly all actives have a fitted effect of over 50% in size; note: potency is the fitted concentration of half-maximal effect
# Summary of the method: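 MDA-kb2, MMTV-luc (AR/GR elements); 3,000 cells/well; cpd + 0.5 nM R1881 final; 16 hr 37C, 0% CO2; ONE-Glo 30 min RT; luminescence.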
# [13] = biological target: Estrogen receptor (Homo sapiens) (UniProt P03372); assay: qHTS assay to identify small molecule antagonists of the estrogen receptor alpha (ER-alpha) signaling pathway using the BG1 cell line in the presence of 0.1 nM 17-beta-estradiol (AID 1259244); note: nearly all actives have a fitted effect of over 50% in size; note: potency is the fitted concentration of half-maximal effect
# Summary of the method: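 Luminescence after ONE-Glo (30 min, room temperature) measured ERE-luciferase activity in VM7Luc4E2 cells treated 22 h with compound and 0.1 nM final 17beta-estradiol as stimulator.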
# [14] = qHTS assay to identify small molecule HDAC inhibitors (AID 1259364); note: potency is the fitted concentration of half-maximal effect;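 note: wild-type HCT-116 cells with endogenous class I/II HDAC activity; nearly all actives have a fitted effect of over 45% in size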
# Summary of the method: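 HCT-116 (wild type), 1,500 cells/well, overnight; compound 2 hr 37C 5% CO2; HDAC-Glo I/II reagent 30 min RT; luminescence readout.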
# [15] = qHTS assay to identify small molecule HDAC inhibitors - cell viability counter screen (AID 1259365); note: nearly all actives have a fitted effect of over 50% in size; note: potency is the fitted concentration of half-maximal effect
# Summary of the method: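 HCT-116 (wild type), 1,500 cells/well, overnight 37C/5% CO2; compound in DMSO 2hr; CellTiter-Glo 30min RT; luminescence read.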
# [16] = qHTS assay to identify small molecule agonists of the sonic hedgehog signaling (Shh) pathway - cell viability counter screen (AID 1259366); note: nearly all actives have a fitted effect of over 50% in size; note: potency is the fitted concentration of half-maximal effect
# Summary of the method: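 CellTiter-Fluor fluorescence read-out, 1 hr at 37C, added after 23hr compound exposure. Cells: 3T3 Gli1-Luc, an NIH/3T3 clone with stably integrated Gli1-Luc reporter, plated 4hr before compound.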
# [17] = qHTS assay to identify small molecule antagonists of the sonic hedgehog signaling (Shh) pathway - cell viability counter screen (AID 1259367); note: nearly all actives have a fitted effect of over 55% in size; note: potency is the fitted concentration of half-maximal effect
# Summary of the method: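 Fluorescence read-out (CellTiter-Fluor, 1 hr at 37C) taken after 23 hr compound treatment of 3T3 Gli1-Luc cells stimulated with conditioned medium. Cells were seeded at 2,000 per well and pre-incubated 4 hr.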
# [18] = A CellTox Green Cytotoxicity Assay to monitor cytotoxicity in HEK293 cells - 8 hour (AID 1224884); note: nearly all actives have a fitted effect of over 35% in size
# Summary of the method: as §2
# [19] = A CellTox Green Cytotoxicity Assay to monitor cytotoxicity in HEK293 cells - 16 hour (AID 1224888); note: nearly all actives have a fitted effect of over 35% in size
# Summary of the method: as §2
# [20] = qHTS assay to identify small molecule phospholipidosis (PLD) inducers (AID 1259344; active = well fitted curve in the direction sought with a large enough effect; an effect the other way counts as inactive or inconclusive)
# Summary of the method: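 Read-out is LipidTOX Red fluorescence (ex 595/em 615) imaged in HepG2 cells after 24 h compound exposure at 37 C, with Hoechst nuclear counterstain (ex 352/em 461) allowing per-cell normalisation.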
# Chain of Androgen receptor (Homo sapiens) (P10275 whole entry, looked up): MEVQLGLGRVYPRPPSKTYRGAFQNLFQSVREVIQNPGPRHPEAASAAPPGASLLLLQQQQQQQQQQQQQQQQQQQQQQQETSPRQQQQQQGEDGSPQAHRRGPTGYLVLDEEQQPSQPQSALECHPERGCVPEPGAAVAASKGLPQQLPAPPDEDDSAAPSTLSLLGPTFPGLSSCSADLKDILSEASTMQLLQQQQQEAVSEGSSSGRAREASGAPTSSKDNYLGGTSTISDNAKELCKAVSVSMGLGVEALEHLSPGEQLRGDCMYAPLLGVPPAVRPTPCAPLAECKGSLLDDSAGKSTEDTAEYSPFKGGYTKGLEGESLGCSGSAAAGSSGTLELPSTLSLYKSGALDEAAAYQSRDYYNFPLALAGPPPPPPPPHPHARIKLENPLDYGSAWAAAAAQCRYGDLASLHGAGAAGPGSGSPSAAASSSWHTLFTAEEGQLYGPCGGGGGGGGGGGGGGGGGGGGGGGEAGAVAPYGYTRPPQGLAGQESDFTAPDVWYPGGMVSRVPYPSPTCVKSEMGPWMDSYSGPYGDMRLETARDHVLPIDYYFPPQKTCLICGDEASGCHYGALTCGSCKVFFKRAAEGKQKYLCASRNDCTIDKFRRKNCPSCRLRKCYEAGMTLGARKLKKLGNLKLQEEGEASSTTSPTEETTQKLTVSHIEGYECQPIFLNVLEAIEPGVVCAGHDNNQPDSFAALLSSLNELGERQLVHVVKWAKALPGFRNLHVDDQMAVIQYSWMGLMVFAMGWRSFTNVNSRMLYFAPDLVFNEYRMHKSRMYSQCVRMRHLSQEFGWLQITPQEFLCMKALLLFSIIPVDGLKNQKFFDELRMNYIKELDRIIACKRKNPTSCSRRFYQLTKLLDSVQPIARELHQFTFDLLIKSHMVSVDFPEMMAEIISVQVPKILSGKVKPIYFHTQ
# Chain of Estrogen receptor (Homo sapiens) (P03372 whole entry, looked up): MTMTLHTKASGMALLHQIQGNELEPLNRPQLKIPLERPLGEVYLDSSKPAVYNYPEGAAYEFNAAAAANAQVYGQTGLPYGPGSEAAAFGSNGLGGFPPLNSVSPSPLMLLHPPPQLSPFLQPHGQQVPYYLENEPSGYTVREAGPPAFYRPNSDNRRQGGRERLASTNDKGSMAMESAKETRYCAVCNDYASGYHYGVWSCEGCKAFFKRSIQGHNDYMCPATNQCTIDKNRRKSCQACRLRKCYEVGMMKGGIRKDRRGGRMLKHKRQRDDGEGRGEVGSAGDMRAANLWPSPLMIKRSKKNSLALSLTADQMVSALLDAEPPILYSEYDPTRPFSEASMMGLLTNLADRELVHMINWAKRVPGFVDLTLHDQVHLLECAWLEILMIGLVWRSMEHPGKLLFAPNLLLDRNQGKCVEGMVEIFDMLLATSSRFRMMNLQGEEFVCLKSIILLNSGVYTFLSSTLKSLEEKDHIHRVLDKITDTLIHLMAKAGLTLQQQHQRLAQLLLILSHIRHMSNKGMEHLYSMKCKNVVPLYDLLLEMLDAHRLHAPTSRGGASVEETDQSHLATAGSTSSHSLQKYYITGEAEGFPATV
Structure (SMILES),Potency [1],Potency [2],Potency [3],Potency [4],Potency [5],Potency [6],Potency [7],Potency [8],Potency [9],Potency [10],Potency [11],Potency [12],Potency [13],Potency [14],Potency [15],Potency [16],Potency [17],Potency [18],Potency [19],outcome [20]
CCOP(=S)(OCC)Oc1nc(Cl)c(Cl)cc1Cl,inactive,39 µM (active) and inactive,inactive,inactive,inactive,21.9 µM (active) and inactive,19.5 µM (active) and inactive,inactive,inactive,inactive,inactive,27.4 µM (active),inactive,inactive,48.7 µM (active) and inactive,43.4 µM (active) and inactive,68.7 µM (active) and inactive,,,
O=C(CBr)OCc1ccccc1,inactive,inactive,inactive,inactive,inactive,,inactive,inactive,inactive,,inactive,,inactive,inactive,inactive,inactive,,inactive,inactive,
Clc1ccc(C2(Cn3cncn3)CC(Br)CO2)c(Cl)c1 (stereo not drawn),inactive,inactive,inactive,34.5 µM (active),,27.4 µM (active),,inactive,inactive,,inactive,,68.2 µM (active),inactive,inactive,,inactive,inactive,inactive,
O=C(O)c1ccccc1C(=O)Nc1cccc2ccccc12,inactive,inactive,inactive,inactive,inactive,,inactive,inactive,inactive,inactive,,,,inactive,inactive,inactive,,inactive,inactive,
CC(C)=CCOc1c2occc2cc2ccc(=O)oc12,inactive,inactive,inactive,inactive,,inactive,inactive,inactive,inactive,inactive,,,inactive,inactive,inactive,inactive,inactive,inactive,inactive,
CCOP(=S)(OCC)SCn1nnc2ccccc2c1=O,inactive,inactive,inactive,inactive,,21.9 µM (active),21.9 µM (active),24.5 µM (active),inactive,,inactive,,48.6 µM (active),inactive,inactive,inactive,inactive,inactive,inactive,
CCCCC(O)(Cn1cncn1)c1ccc(Cl)cc1Cl (stereo not drawn),inactive,54.9 µM (active),inactive,48.9 µM (active),,43.6 µM (active),43.6 µM (active),24.5 µM (active),,,inactive,54.4 µM (active),,inactive,inactive,,,,,
OCCCBr,inactive,inactive,inactive,inactive,inactive,inactive,inactive,inactive,inactive,,inactive,,inactive,inactive,inactive,inactive,inactive,,,inactive
O=C(O)CC(Cl)C(=O)O (stereo not drawn),inactive,inactive,inactive,,inactive,inactive,inactive,inactive,inactive,,,,,inactive,inactive,inactive,inactive,inactive,inactive,
CC1(C)CCC(Cc2ccc(Cl)cc2)C1(O)Cn1cncn1 (stereo not drawn),inactive,inactive,inactive,54.9 µM (active),,24.5 µM (active),,inactive,,inactive,inactive,,61.1 µM (active),inactive,inactive,inactive,inactive,inactive,inactive,
CC(C)N(C(=O)COc1nnc(C(F)(F)F)s1)c1ccc(F)cc1,inactive,inactive,inactive,inactive,,,34.7 µM (active),inactive,inactive,inactive,inactive,,inactive,inactive,inactive,inactive,inactive,inactive,inactive,
CCOC(=O)CBr,inactive,inactive,inactive,inactive,inactive,,,inactive,inactive,inactive,inactive,,,inactive,inactive,inactive,inactive,inactive,inactive,
S=C=NCc1ccccc1,inactive,49.5 µM (active),inactive,,inactive,24.8 µM (active),,inactive,inactive,,,27.6 µM (active),,inactive,inactive,inactive,inactive,inactive,inactive,
CN(C)c1ccc(N(C)C)cc1,inactive,inactive,inactive,inactive,inactive,,34.8 µM (active),inactive,inactive,61.3 µM (active),inactive,,,,inactive,24.4 µM (active),inactive,inactive,inactive,
O=C1CN=C(c2ccccc2)c2cc(Cl)ccc2N1CC1CC1,16.3 µM (active),inactive,inactive,inactive,inactive,,,,inactive,inactive,,,,inactive,inactive,inactive,inactive,inactive,inactive,inactive
O=[N+]([O-])c1ccc(F)c([N+](=O)[O-])c1,inactive,inactive,inactive,inactive,inactive,,,inactive,inactive,17.4 µM (active),30.9 µM (active),,,12.3 µM (active),inactive,24.6 µM (active),,inactive,inactive,inactive

Structure (SMILES),Potency [1],Potency [2],Potency [3],Potency [4],Potency [5],Potency [6],Potency [7],Potency [8],Potency [9],Potency [10],Potency [11],Potency [12],Potency [13],Potency [14],Potency [15],Potency [16],Potency [17],Potency [18],Potency [19],outcome [20]
CCOC(=O)C(Cl)C(C)=O (stereo not drawn),inactive,inactive,inactive,24.8 µM (active),inactive,inactive,inactive,inactive,inactive,inactive,inactive,,inactive,inactive,inactive,inactive,inactive,,inactive,
CN1C[C@H](CNC(=O)OCc2ccccc2)C[C@@H]2c3cccc4c3c(cn4C)C[C@H]21,inactive,inactive,inactive,26.8 µM (active),,21.3 µM (active),,inactive,,inactive,,,inactive,inactive,inactive,,inactive,inactive,inactive,
CS/C(C)=N/OC(=O)N(C)SN(C)C(=O)O/N=C(\C)SC,inactive,54.9 µM (active),inactive,54.9 µM (active),,49 µM (active),43.6 µM (active),inactive,,inactive,,inactive,inactive,inactive,inactive,54.5 µM (active),inactive,,,
NS(=O)(=O)C(F)(F)C(F)(F)C(F)(F)C(F)(F)C(F)(F)C(F)(F)C(F)(F)C(F)(F)F,inactive,inactive,inactive,,inactive,inactive,inactive,inactive,inactive,,inactive,inactive,inactive,inactive,inactive,inactive,inactive,inactive,inactive,
CCCN(CC1CC1)c1c([N+](=O)[O-])cc(C(F)(F)F)cc1[N+](=O)[O-],inactive,inactive,inactive,inactive,inactive,inactive,,inactive,inactive,inactive,inactive,,,inactive,inactive,inactive,,,inactive,
OC(c1ccc(Cl)cc1)(c1ccc(Cl)cc1)c1cccnc1,inactive,inactive,inactive,inactive,,38.9 µM (active),,inactive,inactive,inactive,inactive,27.3 µM (active),inactive,inactive,inactive,inactive,inactive,inactive,inactive,
O=C(Nc1ccccc1)Nc1ccnc(Cl)c1,inactive,inactive,inactive,,inactive,19.5 µM (active),,,inactive,,,43.3 µM (active),24.3 µM (active),4.33 µM (active),inactive,,,inactive,inactive,
COc1nn(CSP(=S)(OC)OC)c(=O)s1,inactive,inactive,inactive,,inactive,inactive,inactive,inactive,inactive,inactive,inactive,,,inactive,inactive,inactive,inactive,inactive,inactive,inactive
COP(=O)(OC)O/C(=C/Cl)c1cc(Cl)c(Cl)cc1Cl,inactive,inactive,inactive,,inactive,,inactive,inactive,inactive,inactive,inactive,45.7 µM (active),57.5 µM (active),inactive,inactive,inactive,inactive,inactive,inactive,
COc1ccc(-c2ccccc2)cc1NNC(=O)OC(C)C,inactive,,inactive,inactive,,51 µM (active),,inactive,,inactive,inactive,63.7 µM (active),71.5 µM (active),inactive,inactive,inactive,,inactive,inactive,
CO/C=C(/C(=O)OC)c1ccccc1COc1cccc(C(F)(F)F)n1,inactive,,inactive,inactive,inactive,,,inactive,inactive,,6.85 µM (active),,,inactive,inactive,inactive,inactive,,inactive,
[O-][Cl+]O,inactive,,inactive,inactive,inactive,inactive,inactive,inactive,,inactive,inactive,,,inactive,inactive,inactive,inactive,inactive,inactive,
CC(O)(CS(=O)(=O)c1ccc(F)cc1)C(=O)Nc1ccc(C#N)c(C(F)(F)F)c1 (stereo not drawn),,inactive,inactive,inactive,,,,,inactive,,inactive,,,inactive,inactive,inactive,inactive,inactive,inactive,inactive
CCOc1nc(F)cc2nc(S(=O)(=O)Nc3c(Cl)cccc3Cl)nn12,,inactive,inactive,inactive,inactive,inactive,inactive,,inactive,inactive,inactive,,inactive,inactive,inactive,,,inactive,inactive,
CCCC(Cn1cncn1)c1ccc(Cl)cc1Cl (stereo not drawn),inactive,,inactive,49 µM (active),,21.9 µM (active),,inactive,inactive,inactive,inactive,,,inactive,inactive,inactive,inactive,inactive,inactive,
C/C(=C\c1ccccc1)[N+](=O)[O-],inactive,,inactive,,,,,inactive,inactive,inactive,,12.2 µM (active),inactive,inactive,inactive,15.4 µM (active),,inactive,inactive,
